The values below come from PubChem BioAssay AID1259400 (National Center for Advancing Translational Sciences (NCATS), 2018).

Out of some 350,000 compounds screened, about 2,100 (0.6%) were called active. Roughly 1% stayed inconclusive and do not appear here. The list comes from a sample in which actives are over-represented; it also holds similar structures and randomly drawn compounds. A number with no mark means an inactive call.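 How the source made its calls: active means activity change of -60% or lower, but not beyond a set lower limit; inconclusive means change between -60% and -40%, or beyond the set limit; inactive means change above -40%.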
On the % scale 0 is the no-effect control and ±100 the full control effect.

The target of this test is Relaxin receptor 1 (Homo sapiens) (UniProt Q9HBX9). Description: qHTS Assay for Antagonists of the Relaxin Receptor RXFP1. To be noted: HEK293-RXFP1, relaxin-stimulated cAMP HTRF, 30 min; at 57.5 µM; active compounds read low.
Chain of Relaxin receptor 1 (Homo sapiens) (Q9HBX9 whole entry, looked up): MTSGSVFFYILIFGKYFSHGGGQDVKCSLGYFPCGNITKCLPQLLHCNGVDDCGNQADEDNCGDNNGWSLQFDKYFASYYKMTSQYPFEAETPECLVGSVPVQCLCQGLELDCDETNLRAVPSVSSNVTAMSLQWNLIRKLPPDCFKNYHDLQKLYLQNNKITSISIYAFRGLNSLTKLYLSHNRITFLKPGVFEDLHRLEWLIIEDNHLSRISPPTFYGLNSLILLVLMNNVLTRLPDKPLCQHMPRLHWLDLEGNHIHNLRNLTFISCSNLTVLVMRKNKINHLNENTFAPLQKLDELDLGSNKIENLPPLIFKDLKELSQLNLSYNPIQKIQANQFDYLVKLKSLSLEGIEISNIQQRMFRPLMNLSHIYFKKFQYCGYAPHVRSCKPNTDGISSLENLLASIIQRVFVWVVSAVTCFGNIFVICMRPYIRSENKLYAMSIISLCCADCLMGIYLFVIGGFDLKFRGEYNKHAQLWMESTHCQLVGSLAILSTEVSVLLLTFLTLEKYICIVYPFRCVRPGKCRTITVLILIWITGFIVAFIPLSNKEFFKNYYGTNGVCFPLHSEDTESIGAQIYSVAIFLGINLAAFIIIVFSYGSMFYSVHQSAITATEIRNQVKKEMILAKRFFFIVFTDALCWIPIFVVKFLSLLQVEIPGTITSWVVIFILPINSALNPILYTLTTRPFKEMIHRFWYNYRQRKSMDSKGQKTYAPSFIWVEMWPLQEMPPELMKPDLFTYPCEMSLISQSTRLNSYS
Turning to `O=C(CSc1nnc(-c2ccncc2)o1)Nc1cccc(Cl)c1`, the activity change, negative = inhibition was -1.48%.
The figure for `O=C(COC(=O)c1ccccn1)NNC(=O)c1ccc([N+](=O)[O-])cc1` is -74.5% (active); for `O=C(CSc1oc(-c2ccc(F)cc2)nc1S(=O)(=O)c1ccc(Br)cc1)NC1CCCCC1` it is -5.96%; for `COc1ccc(NC(=O)NC(C)c2c(-n3cccc3)sc(C)c2C)cc1OC` (stereo unspecified) it is -9.76%.
The result for `Cc1ccn2c(-c3csc(Nc4ccc(C(=O)O)cc4)n3)c(C)nc2c1` reads 6.41%; that for `CCOC(=O)c1c(C)[nH]c(CCC(=O)NCCCN2CCN(c3cc(C)ccc3C)CC2)c1C`, -33.7%.
The result for `S=c1[nH]nc(-c2cc(-c3ccsc3)n[nH]2)n1-c1ccccc1` reads -4.32%.
As to `Cc1ccc(-n2ncc3c2CCCC3NC(=O)c2cnccn2)cc1C` (stereo unspecified), the activity change, negative = inhibition is -3.03%.
The figure for `COCCCN1CCC(NC(=O)c2cc(Cl)c(N)c3c2OCC3)CC1` is -9.44%; for `CC(C)c1ccc(Nc2nnc(SCC(=O)c3nnc(-c4ccccc4)o3)s2)cc1` it is -83.3% (active); for `O=C(NNC(=O)C1CCC1)c1ccccc1` it is -1.83%.
`CC1(C)OC[C@@H](COC(=O)CCc2ccc(OC[C@@H](O)CNCCNC(=O)N3CCOCC3)cc2)O1`: the activity change, negative = inhibition is -4.26%.
The figure for `CC(C)Cn1c(=O)c2ccccc2n2c(CCC(=O)N3CCN(c4cccc(Cl)c4)CC3)nnc12` is -87.5% (active).
Regarding `O=C(NCCN1CCOCC1)c1ccc(/C=C2\Sc3ccccc3N(Cc3ccc(F)cc3)C2=O)cc1`, the activity change, negative = inhibition is -82.1% (active).
The result for `COc1ccc(N2CCN(C(=O)CCSCc3ccccc3F)CC2)cc1` reads -7.15%; that for `CC(C)N(C(=O)CSc1nnc(NC2CC2)s1)c1ccccc1`, -4.86%.
On to `O=C(N/N=C\c1cc2c(cc1Cl)OCO2)c1ccc(Br)s1`, for which the activity change, negative = inhibition was 5.05%.
For the compound `Cc1ccc(C(C(=O)NCC2CCCO2)N(C(=O)c2snc(C(N)=O)c2N)c2ccc(C(C)C)cc2)o1` (stereo unspecified), the activity change, negative = inhibition was -74% (active).
The figure for `O=C(OCC(O)CO)c1ccccc1Nc1ccnc2c(C(F)(F)F)cccc12` (stereo unspecified) is -23.3%; for `Cc1ccc2nc3c(cc(C(=O)NC4CCCCC4)c(=N)n3C(C)C)c(=O)n2c1` it is -8.15%.
The result for `CCOc1ccc(CNC(=O)C2CCCN(S(=O)(=O)N(CC)c3ccc(OCC)cc3)C2)cc1` (stereo unspecified) reads -7.3%; that for `Cc1cccc2sc(N(CCCN(C)C)C(=O)CCS(=O)(=O)c3ccccc3)nc12`, 10.5%.
For the compound `CCCn1c(NCc2ccc(N(CC)CC)cc2)nc2ccccc21`, the activity change, negative = inhibition is -15%.
As to `Cc1sc(C2C(C#N)=C(N)N(c3cccc(Cl)c3)C3=C2C(=O)CCC3)cc1CN1CCOCC1` (stereo unspecified), the activity change, negative = inhibition is -18.6%.
The figure for `COc1ccc(CCC(=O)NCCc2csc(-c3ccc(Cl)cc3)n2)cc1` is -21.7%; for `O=C(N/N=C\C1CC=CCC1)c1ccc(Br)o1` (stereo unspecified) it is 0.253%.
With `Cc1ccc(NC(=O)c2ccco2)cc1`, the activity change, negative = inhibition is -9.99%.
`O=C1Cc2cc(S(=O)(=O)Nc3ccc(OC(F)(F)F)cc3)cc3c2N1CCC3`: the activity change, negative = inhibition is -19.8%.
With `O=C(CCl)Nc1cccc(CP(=O)(c2ccccc2)c2ccccc2)c1`, the activity change, negative = inhibition was -12.2%.
In the case of `NNc1nc2c(Cl)cccc2s1`, the activity change, negative = inhibition is -80.1% (active).
The result for `CCN1CCN(c2cc(C)c3cc(NC(=O)c4cc(Cl)ccc4OC)ccc3n2)CC1` reads -19.5%; that for `CCOC(=O)N1CCc2c(sc(NCc3cccc(F)c3)c2C(=O)Nc2ccccc2OCC)C1`, -69.1% (active).
The figure for `O=C(c1ccco1)n1nc(-c2ccc(Cl)cc2)nc1NCc1ccccc1` is -6.49%; for `Cc1ccccc1-n1nnc2c(=O)oc3ccccc3c21` it is -91.4% (active).
Consider `COc1cc(/C=C2/C(=O)NN(c3ccc(F)cc3)C2=O)cc([N+](=O)[O-])c1O`, for which the activity change, negative = inhibition is -12.2%.
As for `Cc1ccc(-c2nc3cccc(C)n3c2Nc2ccc3c(c2)OCCO3)cc1`, the activity change, negative = inhibition is 3.27%.
The figure for `CCOc1ccc(NS(=O)(=O)c2ccc(N)cc2)nn1` is 9.63%; for `O=C(N/N=C/c1ccco1)c1csc2c1CCCC2` it is -11.1%.
The result for `COc1ccccc1N1CCN(S(=O)(=O)CCNC(=O)COc2ccc(F)cc2)CC1` reads 8.32%.
The result for `O=C(NNC(=O)c1ccco1)Nc1ccccc1` reads -5.56%; that for `O=C(CSc1ccc([N+](=O)[O-])cn1)Nc1ccc(N2CCOCC2)c(Cl)c1`, -1.58%; that for `COc1ccc(CNC(=O)c2ccc(NC(=O)N3CC4CCCN4c4ccccc43)cc2)cc1` (stereo unspecified), -9.24%.
For `CCOC(=O)c1[nH]c(C)c(CCC(=O)N2CCN(c3ccccc3)CC2)c1C`, the activity change, negative = inhibition was -8.52%.
As to `Cc1[nH]c2ccccc2c1C(=O)COC(=O)c1c(-c2ccccc2)noc1C`, the activity change, negative = inhibition is -27.9%.
Turning to `O=C(/C=C/c1cc2c(cc1Br)OCO2)NCc1ccc(Cl)cc1`, the activity change, negative = inhibition was 0.543%.
The figure for `Cc1ccnc(SCC(N)=O)n1` is -83.8% (active); for `CCOC(=O)c1c(C)oc2nc(C)nc(N(CC(C)C)CC(C)C)c12` it is -27.5%.
The result for `CCCCNC(=O)c1cc(-c2ccc(Cl)c(Cl)c2)on1` reads -6.36%; that for `CCc1nc2nc(C)cc(Nc3ccc(F)c(Cl)c3)n2n1`, -7.58%; that for `O=C(Nc1nc2c(s1)CCCC2)c1ccccc1F`, -33.1%.
The result for `O=C(NC1CC1)c1ccc(-c2ccccc2)cc1` reads -5.32%; that for `N#CCSc1nc2c(c(=O)n1Cc1ccccc1)C1(CCCC1)Cc1ccccc1-2`, -9.93%; that for `Cc1ccc(NC(=O)CCCn2c(=O)c3cccn3c3ccccc32)cc1Cl`, -24.4%.
As for `COc1ccc(-c2[nH]ncc2/C=N/NC(=O)c2cc(Br)ccc2O)c(OC)c1`, the activity change, negative = inhibition was -30%.
Regarding `O=C(OC12CC3CC(CC(C3)C1)C2)c1ccc(NCc2cc(O)ccc2O)cc1`, the activity change, negative = inhibition was -37.9%.
Take `C=C(C)COc1ccc(-c2ncncc2-c2ccc(OC)cc2)c(O)c1`: the activity change, negative = inhibition was -10.6%.
The figure for `COc1ccc(N2CCN(C(=O)CSCc3nc(-c4ccccc4Cl)oc3C)CC2)cc1` is -64.6% (active); for `CCCc1c2oc(C(=O)O)cc(=O)c2cc2c(=O)cc(C(=O)O)n(CC)c12` it is -5.22%; for `N/C(=N\OC(=O)c1ccc([N+](=O)[O-])cc1)c1ccccn1` it is 8.07%.
The figure for `COC(=O)[C@@H]1CC2=CC(=O)CC[C@]2(C)[C@@]23O[C@@H]2C[C@@]2(C)[C@@H](CC[C@@]24CCC(=O)O4)[C@H]13` is 12.2%; for `Cc1cc(O)c(C(c2ccccc2)N2CCN(c3ccccc3F)CC2)c(=O)n1Cc1ccco1` (stereo unspecified) it is -24.2%.
As to `OCc1ccc(-c2ccccc2)c(-c2ccccc2)c1`, the activity change, negative = inhibition was -64.5% (active).
The result for `Cc1c(NC(=O)Cc2ccccc2)cccc1-c1nc2cccnc2s1` reads 5.77%; that for `Clc1ccc(CSc2nncn3c2cc2occc23)cc1`, -27.8%; that for `CCN(C(=O)CSc1nnc(C)n2c1cc1occc12)c1ccccc1`, -12.2%.
Turning to `COC(=O)CSc1nnc(-c2cccnc2)o1`, the activity change, negative = inhibition was 5.1%.
The result for `CN(C)c1cccc(C(=O)Nc2nc3ccc(S(=O)(=O)NC(C)(C)C)cc3s2)c1` reads 1.26%.
The figure for `COc1ccccc1N1CCN(CCCNC(=O)c2cnn(-c3ccccc3Cl)c2C2CCN(C(=O)OC(C)(C)C)CC2)CC1` is -27.8%; for `COC(=O)c1nc(Cl)c(Cl)nc1N` it is -98.8% (active).
The result for `Cc1ccc(Cl)cc1N1CCN(C(=O)c2cnc3c(-c4ccc(F)cc4)c(C)nn3c2C)CC1` reads -19.1%.
In the case of `O=C1CSc2ccc(C(=O)NCc3ccccn3)cc2N1`, the activity change, negative = inhibition is 5.23%.
The figure for `CCC(=O)Nc1ccc(C)cc1-c1nc2ccccc2n(Cc2ccccc2)c1=O` is -2.19%.
The figure for `CCOc1ccc(Nc2ncnc3scc(-c4ccc(OC)cc4)c23)cc1` is -16.5%; for `CC(C)(C)CC(C)(C)NCC(O)COCCOc1ccc(Br)cc1` (stereo unspecified) it is -90.2% (active); for `COc1ccc(NC(=O)N2CCCC(c3nc(-c4ccc(F)cc4)no3)C2)cc1` (stereo unspecified) it is 2.56%.
The figure for `Cc1noc(/C=C/N(C)C)c1S(=O)(=O)N1CCCC(C(=O)Nc2cccc(F)c2)C1` (stereo unspecified) is -3.51%; for `Cc1cc(NC(=O)CSCC(=O)NC(C)c2ccccc2)no1` (stereo unspecified) it is 3.67%; for `O=C(CCl)Nc1ccc(Sc2ccc(NC(=O)CCl)cc2)cc1` it is -96.8% (active).
Turning to `Cc1cc(NC(=O)CSc2ncc(C(F)(F)F)cc2Cl)no1`, the activity change, negative = inhibition was -64.7% (active).
On to `Cc1nnc(N/N=C/c2ccccn2)[nH]c1=O`, for which the activity change, negative = inhibition was 5.71%.
The result for `CC(=O)C1=C(C)NC(C)=C(C(C)=O)C1c1cn(-c2ccccc2)nc1-c1cccs1` reads -18.3%; that for `CC1(C(=O)N/N=C/c2cc3c(cc2Br)OCO3)CC1(Br)Br` (stereo unspecified), -82.7% (active).
`COc1ccc(OC)c(NC(=O)CSC2=Nc3ccccc3C3=NC(CC(=O)NCc4ccc(F)cc4)C(=O)N23)c1` (stereo unspecified): the activity change, negative = inhibition was -11.9%.
The figure for `Cc1c(Cl)cccc1-c1ccc(CNCCCSc2nnnn2C)o1` is -6.68%.
With `CCN(CC)CCN(C(=O)c1ccc2c(c1)CCCC2)c1nc2c(OC)cccc2s1`, the activity change, negative = inhibition was -18.9%.
The figure for `C#CCOc1ccc(/C=C2/C(=O)NN(c3ccccc3)C2=O)cc1OC` is -66.6% (active); for `OCCN(Cc1ccccc1)Cc1ccc(Cl)cc1` it is -15.6%.
For `COc1ccc2c(c1)Cc1sc(NC(=O)c3ccccc3Br)nc1-2`, the activity change, negative = inhibition is -16.9%.
The result for `c1ccc(CCc2ccccn2)cc1` reads -14.5%.
On to `CO/N=C(\C(=O)N[C@@H]1C(=O)N2C(C(=O)O)=C(Cn3nnc(C)n3)CS[C@H]12)c1csc(N)n1`, for which the activity change, negative = inhibition is 10%.
The figure for `Nc1nonc1-n1nnc(C(=O)N/N=C\c2ccncc2)c1CN1CCCCC1` is 7.31%.
